The values that follow come from PubChem BioAssay AID720 (The Scripps Research Institute Molecular Screening Center, 2007).

A word on the inhibition: it is the change of the read-out against control, counted positive when it falls.

Out of some 97,000 compounds screened, about 140 (0.14%) were called active. This excerpt belongs to a sample that is enriched for actives. Values without a mark were called inactive.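 Rule for the calls: active = inhibition above the screen-wide mean inhibition plus 3 SD (cut at about 15% in these data); inactive = the rest.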

The assay deals with Ephrin type-B receptor 4 (Homo sapiens) (UniProt P54760). In words: EphB4-ephrin-B2 interaction antagonists, primary screen, biochemical, TNYL-RAW peptide probe, fluorescence polarization (AID 720).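 Note: 0% = DMSO wells and 100% = excess unlabeled TNYL-RAW peptide.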 To be noted: EphB4 LBD / TNYL-RAW-Alexa532 peptide, at 7 µM, stronger effect = higher value.
Chain of Ephrin type-B receptor 4 (Homo sapiens) (P54760 whole entry, looked up, the tested form may be a part): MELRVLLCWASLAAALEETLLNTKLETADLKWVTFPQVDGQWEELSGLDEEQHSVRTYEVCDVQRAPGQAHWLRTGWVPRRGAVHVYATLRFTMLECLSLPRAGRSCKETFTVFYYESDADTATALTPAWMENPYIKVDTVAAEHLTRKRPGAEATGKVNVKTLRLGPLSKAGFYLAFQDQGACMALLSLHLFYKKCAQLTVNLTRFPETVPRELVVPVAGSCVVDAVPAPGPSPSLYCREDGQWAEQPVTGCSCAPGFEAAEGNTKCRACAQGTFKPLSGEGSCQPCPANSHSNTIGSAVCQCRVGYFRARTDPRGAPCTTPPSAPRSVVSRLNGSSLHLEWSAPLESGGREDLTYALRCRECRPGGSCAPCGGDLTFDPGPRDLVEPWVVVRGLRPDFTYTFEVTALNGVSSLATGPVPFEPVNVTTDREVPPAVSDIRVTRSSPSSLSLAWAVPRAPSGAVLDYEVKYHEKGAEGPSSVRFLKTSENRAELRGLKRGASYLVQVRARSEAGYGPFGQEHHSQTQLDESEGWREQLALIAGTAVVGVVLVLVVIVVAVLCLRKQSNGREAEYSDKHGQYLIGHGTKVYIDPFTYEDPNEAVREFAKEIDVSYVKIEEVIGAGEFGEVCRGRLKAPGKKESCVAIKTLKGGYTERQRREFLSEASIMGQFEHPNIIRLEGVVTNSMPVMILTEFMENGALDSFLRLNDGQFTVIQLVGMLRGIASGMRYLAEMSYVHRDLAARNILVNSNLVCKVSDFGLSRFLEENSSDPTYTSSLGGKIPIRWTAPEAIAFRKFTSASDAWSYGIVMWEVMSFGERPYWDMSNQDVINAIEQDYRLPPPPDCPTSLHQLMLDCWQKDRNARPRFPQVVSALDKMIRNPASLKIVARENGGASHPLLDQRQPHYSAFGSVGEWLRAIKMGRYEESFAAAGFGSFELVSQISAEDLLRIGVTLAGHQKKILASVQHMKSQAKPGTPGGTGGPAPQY
For `O=C(Nc1sc2c(c1-c1nc3ccccc3[nH]1)CCCC2)C1CC1`, the inhibition is -2.93%.

As to `CC(C)CC(N=C1NC(C)(C)Cc2ccccc21)C(=O)O` (configuration not stated), the inhibition is 0.51%.

On to `Cn1c2ccccc2n2c(=O)c(=O)n(CC(=O)c3ccc(F)cc3)nc12`, for which the inhibition was 0.04%.

Regarding `CCCn1c(C)cc(C(=O)COC(=O)c2c(C)nn(-c3ccccc3)c2C)c1C`, the inhibition was 0.32%.

Take `CCn1nc(C)c(NC(=O)/C=C/c2ccc(OC)c(COc3ccc(Br)cc3)c2)c1C`: the inhibition is 7.03%.

Consider `COc1cc(C)c(C(C)C)cc1S(=O)(=O)n1ccnc1`, for which the inhibition was 1.74%.

In the case of `COc1ccc(CC(NC(C)=O)C(=O)N2CCN(C(=O)Nc3cccc(Cl)c3)CC2)cc1OC` (configuration not stated), the inhibition was -2.32%.

On to `CC1=NN(C(C)C)C(=O)C1`, for which the inhibition was -0.74%.

For the molecule `Cc1cc2nc(C)n(CCCNC(=O)Nc3ccccc3)c2cc1C`, the inhibition is -0.81%.

Consider `Cc1cccc(N2CCN(C(=O)CN(C)S(=O)(=O)c3ccc4c(c3)CCC(=O)N4)CC2)c1C`, for which the inhibition was 3.05%.

As to `Cc1cccc(C)c1NC(=O)CCS(=O)(=O)c1cccc2nsnc12`, the inhibition is 7.08%.

In the case of `CN1/C(=c2/s/c(=C3/C(=O)N(c4ccccc4)NC3=Nc3ccccc3)n(C)c2=O)C(C)(C)c2ccccc21`, the inhibition was 0.36%.

In the case of `CCCc1nc2sc3c(c2c(=O)n1NC(=O)CCCl)CCCC3`, the inhibition was 2.57%.

Consider `O=C(NCCc1ccccn1)c1cc(C(=O)C2CCCCC2)c[nH]1`, for which the inhibition was 1.78%.

On to `O=C(COC(=O)c1ccc(S(=O)(=O)N2CCc3ccccc3C2)cc1)NC(=O)NCc1ccco1`, for which the inhibition is 3.64%.

With `CNC(=O)CN1C(=O)c2ccccc2S1(=O)=O`, the inhibition was -4.4%.

As for `NC(=O)c1c(NC(=O)CSc2nnc(-c3ccco3)n2N)sc2c1CCCC2`, the inhibition was 0.73%.

As to `COc1ccc(/C(O)=C2\C(=O)C(=O)N(Cc3ccco3)C2c2ccc(OC)cc2OC)cc1` (configuration not stated), the inhibition was -7.3%.

`CN(C)Cc1ccccc1C1(O)c2ccccc2CSc2ccccc21` (configuration not stated): the inhibition is 2.27%.

As to `O=C(NCCCCc1ccccc1)C1CC(c2ccc([N+](=O)[O-])cc2)=NO1` (configuration not stated), the inhibition was 1.72%.

For the molecule `COc1ccc(C2C(C(C)=O)=C(O)C(=O)N2Cc2cccnc2)cc1` (configuration not stated), the inhibition was 1.74%.

In the case of `Cc1cccc(C)c1N1CCN(S(=O)(=O)N2CCOCC2)CC1`, the inhibition is 3.9%.

`CC(=O)c1cc2c(cc1NC(=O)CN1CCCCCC1)OCO2`: the inhibition is -6.18%.

In the case of `Cc1ccc2c(c1)-c1c(ssc1=S)C(C)(C)N2C(=O)CN1C(=O)c2ccccc2C1=O`, the inhibition is 10.6%.

Consider `COc1ccc(-c2noc(-c3ccc(C)cc3)n2)cc1`, for which the inhibition is -4.98%.

In the case of `COC(=O)Nc1sc2nc(C)cc(C)c2c1-n1cccc1`, the inhibition is -5.41%.

Take `CN(C)c1nc2n(c(=O)n1)CCO2`: the inhibition is 17.6% (active).

As to `CCOC(=O)c1[nH]c(C)c(C(=O)OCC(=O)N2c3ccccc3CC2C)c1C` (configuration not stated), the inhibition is 2.53%.

For the molecule `c1ccc(-c2ccnc3nc(-n4cccc4)nn23)cc1`, the inhibition was -2.67%.

For the molecule `COC(=O)c1ccc(NC(=O)C23CC4CC(C2)CC(n2cnc(Cl)n2)(C4)C3)cc1`, the inhibition is 3.33%.

`CCCOC(=O)c1[nH]c2c(c1C)C(=O)CC(c1cccs1)C2` (configuration not stated): the inhibition was 3.13%.

For `C=CCOc1c2ccc(C(=O)N(CC)c3ccc(OC)cc3)cc2nn1C`, the inhibition is 0.66%.

Take `CCC1CCCCN1C(=O)Nc1cccc(NC(=O)N2CCCCC2CC)c1` (configuration not stated): the inhibition is 16.1% (active).

As to `c1ccc(-c2nc(NCc3ccco3)c3ccccc3n2)cc1`, the inhibition is 4.23%.

In the case of `CSc1cc(C)n(-c2ccccc2C)c(=S)c1C(C)=O`, the inhibition is -5.85%.

Turning to `C=CCNC(=O)c1sc(SC)cc1-c1ccc(Cl)cc1`, the inhibition was -2.13%.

For `CC(C)C(=O)NC(NC(=S)NC1CCS(=O)(=O)C1)C(Cl)(Cl)Cl` (configuration not stated), the inhibition was 2.04%.

Regarding `Cc1ccc(SC(=O)COc2ccc(C)c(C)c2)cc1`, the inhibition was 3.52%.

As for `COc1ccc(CNC(=O)CCn2cccc2)cc1`, the inhibition was -2.06%.

For the molecule `CCOC(=O)C1=C(CN2CCc3ccccc32)NC(=O)NC1c1cc(C)ccc1C` (configuration not stated), the inhibition is -2.91%.

Take `COc1ccc(OCCCC(=O)Oc2ccc(OC)cc2)cc1`: the inhibition was 5.05%.

On to `O=S(=O)(N/N=C\c1cccn1-c1ccccc1)c1ccc2ccccc2c1`, for which the inhibition is -8.09%.

With `O=C(CN1CCN(S(=O)(=O)c2ccc3ccccc3c2)CC1)NC(=O)NC1CCCCC1`, the inhibition was 5.63%.

As for `CCCCNC(=O)CSc1nc2n[nH]c(C)c2c(=N)n1-c1cccc(Cl)c1C`, the inhibition was 6.52%.

With `COc1ccccc1NC(=O)C1CCCN(c2cc(C)nc3ncnn23)C1` (configuration not stated), the inhibition was -5.56%.

For `O=C(CCC(=O)OCc1cccc(C(=O)Oc2ccccc2)c1)Nc1cccc2ccccc12`, the inhibition was 3.74%.

Turning to `Cc1ccc(NC(=S)N/N=C2/CCCc3c(C)cc(C)cc32)cc1`, the inhibition was 0.47%.

In the case of `CC(C)Cc1oc(C(=O)O)cc1CN`, the inhibition is -0.3%.

Take `Cc1ccc2c(Cl)c(C(=O)NCCCn3ccnc3)sc2c1`: the inhibition is 8.67%.

For `CC(C)CNC(=O)CC(c1ccccc1)c1c(O)ccc2ccccc12` (configuration not stated), the inhibition was 2.89%.

For the molecule `COCCN(C(=O)c1ccco1)c1nnc(-c2ccc(OC)cc2)s1`, the inhibition was 0.8%.

In the case of `CCOc1cc(NC(=O)c2ccco2)c(OCC)cc1NC(=O)COc1ccccc1`, the inhibition is -10%.
